# Measured values published in article PMC7862700, “An all-to-all approach to the identification of sequence-specific readers for epigenetic DNA modifications on cytosine”.
# Columns and labels:
# Assay in all cases: DAPPL (digital affinity profiling via proximity ligation, sequencing); 10 mM Tris-HCl pH 7.5, 50 mM NaCl, 1 mM DTT, 4% glycerol, room temperature, 30 min; GST-TFs on glutathione beads, 16-mer random dsDNA library, 0.1% formaldehyde crosslink after washing; high values mean tight binding
# FLI1 = molecular target: T1, FLI1 (Homo sapiens, UniProt Q01543 1-452); conditions: protein: recombinant; tags: N-terminal GST; dsDNA, one strand shown
# T1 sequence: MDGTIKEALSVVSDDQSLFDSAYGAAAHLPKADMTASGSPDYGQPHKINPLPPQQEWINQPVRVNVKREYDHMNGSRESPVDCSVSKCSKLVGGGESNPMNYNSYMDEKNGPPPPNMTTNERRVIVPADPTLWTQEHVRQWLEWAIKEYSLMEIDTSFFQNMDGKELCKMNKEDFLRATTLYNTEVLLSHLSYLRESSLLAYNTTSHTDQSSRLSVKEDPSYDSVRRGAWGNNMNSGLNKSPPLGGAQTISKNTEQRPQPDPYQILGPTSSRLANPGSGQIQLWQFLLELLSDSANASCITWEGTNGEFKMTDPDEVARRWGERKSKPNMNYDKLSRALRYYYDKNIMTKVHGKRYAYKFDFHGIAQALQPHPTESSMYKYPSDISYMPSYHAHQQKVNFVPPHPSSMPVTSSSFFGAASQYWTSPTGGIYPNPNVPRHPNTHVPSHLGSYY
# Outline: (§1)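 Each value of binding signal is a hexamer's read frequency for a factor divided by the same hexamer's frequency in the tag-only sample. Barcoded, bead-captured GST fusions of human transcription factors made in yeast were pooled with that sample and incubated with 200 nmole of a random double-stranded 16-mer DNA library in Tris/NaCl/DTT/glycerol buffer at room temperature for 30 min. Washing, 0.1% formaldehyde crosslinking, proximity ligation, PCR and Illumina NextSeq500 sequencing followed.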
# ELK1 = molecular target: T2, ELK1 (Homo sapiens, UniProt P19419 1-428); conditions: protein: recombinant; tags: N-terminal GST; dsDNA, one strand shown
# T2 sequence: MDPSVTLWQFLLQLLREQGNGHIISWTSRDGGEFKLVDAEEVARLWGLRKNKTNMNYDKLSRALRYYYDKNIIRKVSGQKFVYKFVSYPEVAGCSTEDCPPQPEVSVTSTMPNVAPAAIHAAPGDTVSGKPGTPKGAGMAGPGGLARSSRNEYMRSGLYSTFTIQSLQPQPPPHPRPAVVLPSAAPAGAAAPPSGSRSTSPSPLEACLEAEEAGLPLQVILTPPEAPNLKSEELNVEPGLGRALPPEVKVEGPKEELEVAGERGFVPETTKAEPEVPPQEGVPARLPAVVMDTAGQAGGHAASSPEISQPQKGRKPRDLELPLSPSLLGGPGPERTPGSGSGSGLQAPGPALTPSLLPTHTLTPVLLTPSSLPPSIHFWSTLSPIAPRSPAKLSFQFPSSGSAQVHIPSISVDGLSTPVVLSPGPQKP
# Outline: as §1
# GABPA = molecular target: T3, GABPA (Homo sapiens, UniProt Q06546 1-454); conditions: protein: recombinant; tags: N-terminal GST; dsDNA, one strand shown
# T3 sequence: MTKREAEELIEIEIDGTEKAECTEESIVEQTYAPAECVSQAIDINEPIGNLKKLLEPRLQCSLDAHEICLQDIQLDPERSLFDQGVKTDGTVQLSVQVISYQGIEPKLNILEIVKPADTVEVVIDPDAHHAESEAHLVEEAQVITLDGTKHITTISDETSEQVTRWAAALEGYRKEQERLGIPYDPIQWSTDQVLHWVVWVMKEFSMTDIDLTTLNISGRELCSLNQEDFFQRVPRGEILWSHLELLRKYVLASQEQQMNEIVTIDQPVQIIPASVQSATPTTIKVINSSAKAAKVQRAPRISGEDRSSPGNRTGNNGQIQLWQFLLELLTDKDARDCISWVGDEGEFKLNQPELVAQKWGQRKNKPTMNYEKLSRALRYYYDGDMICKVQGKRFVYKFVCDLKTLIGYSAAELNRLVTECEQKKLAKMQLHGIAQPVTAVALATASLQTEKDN
# Outline: as §1
# ERG = molecular target: T4, ERG (Homo sapiens, UniProt P11308 1-479); conditions: protein: recombinant; tags: N-terminal GST; dsDNA, one strand shown
# T4 sequence: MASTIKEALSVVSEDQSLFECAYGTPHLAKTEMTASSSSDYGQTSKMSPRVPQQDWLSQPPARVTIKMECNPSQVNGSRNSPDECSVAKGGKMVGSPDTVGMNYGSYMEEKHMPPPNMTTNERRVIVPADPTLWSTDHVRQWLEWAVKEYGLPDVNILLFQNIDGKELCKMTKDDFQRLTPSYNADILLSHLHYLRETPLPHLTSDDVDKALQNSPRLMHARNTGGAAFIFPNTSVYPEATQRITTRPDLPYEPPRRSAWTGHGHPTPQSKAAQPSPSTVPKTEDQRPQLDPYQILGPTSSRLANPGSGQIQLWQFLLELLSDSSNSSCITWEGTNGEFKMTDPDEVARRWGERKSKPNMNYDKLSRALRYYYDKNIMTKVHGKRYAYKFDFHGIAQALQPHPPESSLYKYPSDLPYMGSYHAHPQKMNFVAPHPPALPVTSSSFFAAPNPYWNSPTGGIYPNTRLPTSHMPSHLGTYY
# Outline: as §1
# ELF1 = ELF1 (Homo sapiens, UniProt P32519 1-619); conditions: protein: recombinant; tags: N-terminal GST; dsDNA, one strand shown
# Sequence of ELF1 (P32519 whole entry): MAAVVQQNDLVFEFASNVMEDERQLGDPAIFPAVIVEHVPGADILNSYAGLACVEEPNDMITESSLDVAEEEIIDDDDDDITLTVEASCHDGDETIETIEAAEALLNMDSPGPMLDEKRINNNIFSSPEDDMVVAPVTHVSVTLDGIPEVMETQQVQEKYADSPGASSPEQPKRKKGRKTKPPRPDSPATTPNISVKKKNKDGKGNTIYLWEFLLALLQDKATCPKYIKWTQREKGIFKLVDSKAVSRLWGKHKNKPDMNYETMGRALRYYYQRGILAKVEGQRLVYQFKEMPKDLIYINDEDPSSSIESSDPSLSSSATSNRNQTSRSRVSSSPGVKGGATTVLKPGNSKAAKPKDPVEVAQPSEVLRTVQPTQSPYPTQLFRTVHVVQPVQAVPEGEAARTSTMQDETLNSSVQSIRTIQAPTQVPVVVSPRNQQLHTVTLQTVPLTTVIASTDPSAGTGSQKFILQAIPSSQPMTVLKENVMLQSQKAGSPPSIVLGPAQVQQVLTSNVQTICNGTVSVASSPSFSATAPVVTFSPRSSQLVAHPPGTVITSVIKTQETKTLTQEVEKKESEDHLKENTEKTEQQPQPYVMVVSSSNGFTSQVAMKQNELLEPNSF
# Outline: as §1
# EHF = molecular target: T5, EHF (Homo sapiens, UniProt Q9NZC4 1-300); conditions: protein: recombinant; tags: N-terminal GST; dsDNA, one strand shown
# T5 sequence: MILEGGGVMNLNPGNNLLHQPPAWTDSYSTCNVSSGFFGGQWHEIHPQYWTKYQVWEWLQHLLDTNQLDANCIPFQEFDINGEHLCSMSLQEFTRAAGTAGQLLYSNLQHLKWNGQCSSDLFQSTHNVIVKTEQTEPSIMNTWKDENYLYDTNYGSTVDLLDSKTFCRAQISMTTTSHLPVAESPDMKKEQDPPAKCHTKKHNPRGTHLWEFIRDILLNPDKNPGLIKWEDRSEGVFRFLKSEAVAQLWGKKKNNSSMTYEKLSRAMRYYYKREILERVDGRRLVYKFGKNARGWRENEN
# Outline: as §1
# SPI1 = SPI1 (Homo sapiens, UniProt P17947 1-270); conditions: protein: recombinant; tags: N-terminal GST; dsDNA, one strand shown
# Outline: as §1
# SPIB = SPIB (Homo sapiens, UniProt Q01892 1-262); conditions: protein: recombinant; tags: N-terminal GST; dsDNA, one strand shown
# Sequence of SPIB (Q01892 whole entry): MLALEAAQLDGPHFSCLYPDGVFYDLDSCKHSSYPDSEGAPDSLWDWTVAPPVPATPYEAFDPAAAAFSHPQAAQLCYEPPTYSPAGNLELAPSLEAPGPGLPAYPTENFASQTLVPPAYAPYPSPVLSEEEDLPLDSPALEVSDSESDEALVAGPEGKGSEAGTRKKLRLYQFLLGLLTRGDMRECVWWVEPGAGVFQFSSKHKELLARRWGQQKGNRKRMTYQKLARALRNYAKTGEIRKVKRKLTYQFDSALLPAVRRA
# Outline: as §1
# ELK3 = molecular target: T6, ELK3 (Homo sapiens, UniProt P41970 1-407); conditions: protein: recombinant; tags: N-terminal GST; dsDNA, one strand shown
# T6 sequence: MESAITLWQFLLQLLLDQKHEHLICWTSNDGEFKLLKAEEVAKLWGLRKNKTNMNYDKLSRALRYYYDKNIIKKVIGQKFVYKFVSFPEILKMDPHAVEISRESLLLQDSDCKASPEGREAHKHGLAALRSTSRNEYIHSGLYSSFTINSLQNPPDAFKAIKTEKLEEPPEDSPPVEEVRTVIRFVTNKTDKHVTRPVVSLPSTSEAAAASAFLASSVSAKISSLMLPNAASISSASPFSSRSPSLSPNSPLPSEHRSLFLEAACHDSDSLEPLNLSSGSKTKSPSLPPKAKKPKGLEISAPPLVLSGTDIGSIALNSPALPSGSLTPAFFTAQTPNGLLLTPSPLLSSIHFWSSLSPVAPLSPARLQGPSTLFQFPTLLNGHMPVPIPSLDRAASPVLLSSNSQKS
# Outline: as §1
# FEV = molecular target: T7, FEV (Homo sapiens, UniProt Q99581 1-238); conditions: protein: recombinant; tags: N-terminal GST; dsDNA, one strand shown
# T7 sequence: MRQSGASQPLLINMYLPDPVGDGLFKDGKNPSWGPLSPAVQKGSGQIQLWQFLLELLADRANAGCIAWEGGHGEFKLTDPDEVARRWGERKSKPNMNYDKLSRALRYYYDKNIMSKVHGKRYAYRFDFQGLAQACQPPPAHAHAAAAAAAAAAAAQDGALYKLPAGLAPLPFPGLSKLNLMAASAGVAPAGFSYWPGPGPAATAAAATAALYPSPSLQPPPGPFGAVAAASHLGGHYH
# Outline: as §1
# ETV5 = ETV5 (Homo sapiens, UniProt P41161 1-510); conditions: protein: recombinant; tags: N-terminal GST; dsDNA, one strand shown
# Sequence of ETV5 (P41161 whole entry): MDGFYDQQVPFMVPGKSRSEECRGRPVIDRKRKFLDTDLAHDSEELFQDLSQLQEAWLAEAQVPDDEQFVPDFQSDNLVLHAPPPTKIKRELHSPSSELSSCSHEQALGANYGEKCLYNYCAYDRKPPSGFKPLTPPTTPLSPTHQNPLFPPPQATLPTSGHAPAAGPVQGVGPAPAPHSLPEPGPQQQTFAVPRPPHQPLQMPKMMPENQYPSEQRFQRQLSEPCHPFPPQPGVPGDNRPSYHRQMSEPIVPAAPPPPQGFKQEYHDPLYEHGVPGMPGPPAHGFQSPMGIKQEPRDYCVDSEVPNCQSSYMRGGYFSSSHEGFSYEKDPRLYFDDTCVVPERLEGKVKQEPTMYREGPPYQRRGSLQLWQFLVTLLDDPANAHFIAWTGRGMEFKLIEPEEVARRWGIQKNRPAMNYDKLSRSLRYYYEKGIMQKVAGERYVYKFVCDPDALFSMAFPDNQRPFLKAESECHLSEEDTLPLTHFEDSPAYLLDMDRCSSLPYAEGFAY
# Outline: as §1
# HSF1 = HSF1 (Homo sapiens, UniProt Q00613 1-529); conditions: protein: recombinant; tags: N-terminal GST; chain copies: 3; dsDNA, one strand shown
# Sequence of HSF1 (Q00613 whole entry): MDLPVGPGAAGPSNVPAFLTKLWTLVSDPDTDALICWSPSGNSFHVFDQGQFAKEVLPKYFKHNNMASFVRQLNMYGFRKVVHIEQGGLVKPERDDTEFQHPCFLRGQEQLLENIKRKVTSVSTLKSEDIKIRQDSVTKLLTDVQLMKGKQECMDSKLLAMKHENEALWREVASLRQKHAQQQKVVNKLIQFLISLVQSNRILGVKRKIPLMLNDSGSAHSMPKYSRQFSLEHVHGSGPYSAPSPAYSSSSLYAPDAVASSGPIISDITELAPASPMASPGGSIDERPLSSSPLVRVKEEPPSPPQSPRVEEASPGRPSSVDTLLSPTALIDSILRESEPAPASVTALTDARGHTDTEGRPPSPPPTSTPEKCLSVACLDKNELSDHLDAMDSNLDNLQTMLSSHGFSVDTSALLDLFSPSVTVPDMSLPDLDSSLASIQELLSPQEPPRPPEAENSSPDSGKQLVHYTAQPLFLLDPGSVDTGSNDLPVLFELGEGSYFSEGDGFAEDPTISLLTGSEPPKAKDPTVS
# Outline: as §1
# SPIC = molecular target: T8, SPIC (Homo sapiens, UniProt Q8N5J4 1-248); conditions: protein: recombinant; tags: N-terminal GST; dsDNA, one strand shown
# T8 sequence: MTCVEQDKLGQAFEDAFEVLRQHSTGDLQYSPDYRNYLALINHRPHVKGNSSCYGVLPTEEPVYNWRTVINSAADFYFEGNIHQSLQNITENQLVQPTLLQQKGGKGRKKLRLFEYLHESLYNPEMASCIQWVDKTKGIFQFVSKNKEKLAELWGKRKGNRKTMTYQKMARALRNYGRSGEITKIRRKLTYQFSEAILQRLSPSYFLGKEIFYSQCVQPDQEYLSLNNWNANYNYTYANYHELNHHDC
# Outline: as §1
# ELF4 = ELF4 (Homo sapiens, UniProt Q99607 1-663); conditions: protein: recombinant; tags: N-terminal GST; dsDNA, one strand shown
# Sequence of ELF4 (Q99607 whole entry): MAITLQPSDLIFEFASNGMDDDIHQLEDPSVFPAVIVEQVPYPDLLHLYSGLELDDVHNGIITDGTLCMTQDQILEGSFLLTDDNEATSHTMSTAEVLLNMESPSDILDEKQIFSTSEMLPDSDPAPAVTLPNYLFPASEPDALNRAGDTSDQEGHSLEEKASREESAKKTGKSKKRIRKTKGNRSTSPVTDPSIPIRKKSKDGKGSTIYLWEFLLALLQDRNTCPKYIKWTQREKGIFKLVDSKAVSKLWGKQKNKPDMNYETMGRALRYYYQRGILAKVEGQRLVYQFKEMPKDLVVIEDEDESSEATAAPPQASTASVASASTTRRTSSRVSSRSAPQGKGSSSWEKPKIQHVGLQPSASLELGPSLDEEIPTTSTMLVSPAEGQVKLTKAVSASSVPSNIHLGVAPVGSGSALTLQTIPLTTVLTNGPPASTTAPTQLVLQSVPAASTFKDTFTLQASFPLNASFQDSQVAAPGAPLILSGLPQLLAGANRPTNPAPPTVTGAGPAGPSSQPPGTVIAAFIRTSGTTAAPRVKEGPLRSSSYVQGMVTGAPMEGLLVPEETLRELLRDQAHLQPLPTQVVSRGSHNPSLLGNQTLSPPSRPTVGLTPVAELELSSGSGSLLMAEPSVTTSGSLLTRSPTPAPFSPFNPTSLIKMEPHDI
# Outline: as §1
# ELK4 = molecular target: T9, ELK4 (Homo sapiens, UniProt P28324-2 1-405); conditions: protein: recombinant; tags: N-terminal GST; dsDNA, one strand shown
# T9 sequence: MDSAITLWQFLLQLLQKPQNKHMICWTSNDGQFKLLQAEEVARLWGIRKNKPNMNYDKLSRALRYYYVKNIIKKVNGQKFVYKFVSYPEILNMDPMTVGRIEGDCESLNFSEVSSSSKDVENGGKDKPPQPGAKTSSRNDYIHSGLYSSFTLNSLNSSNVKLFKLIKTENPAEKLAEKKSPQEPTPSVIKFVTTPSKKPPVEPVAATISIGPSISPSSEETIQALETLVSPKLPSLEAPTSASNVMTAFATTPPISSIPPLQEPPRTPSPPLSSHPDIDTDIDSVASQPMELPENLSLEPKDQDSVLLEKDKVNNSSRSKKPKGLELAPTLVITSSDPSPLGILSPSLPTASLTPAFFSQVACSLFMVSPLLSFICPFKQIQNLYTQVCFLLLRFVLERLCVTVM
# Outline: as §1
# ETV2 = molecular target: T10, ETV2 (Homo sapiens, UniProt O00321 1-342); conditions: protein: recombinant; tags: N-terminal GST; dsDNA, one strand shown
# T10 sequence: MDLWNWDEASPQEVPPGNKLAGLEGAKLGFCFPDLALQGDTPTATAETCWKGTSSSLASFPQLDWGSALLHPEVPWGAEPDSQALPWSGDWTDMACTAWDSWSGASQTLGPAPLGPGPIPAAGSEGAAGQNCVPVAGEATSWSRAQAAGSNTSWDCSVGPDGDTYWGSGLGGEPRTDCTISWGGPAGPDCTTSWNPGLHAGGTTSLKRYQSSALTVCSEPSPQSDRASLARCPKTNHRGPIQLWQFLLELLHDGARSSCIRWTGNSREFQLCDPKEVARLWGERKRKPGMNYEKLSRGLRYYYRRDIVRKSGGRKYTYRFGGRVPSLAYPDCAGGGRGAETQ
# Outline: as §1
# ELF3 = molecular target: T11, ELF3 (Homo sapiens, UniProt P78545 1-371); conditions: protein: recombinant; tags: N-terminal GST; dsDNA, one strand shown
# T11 sequence: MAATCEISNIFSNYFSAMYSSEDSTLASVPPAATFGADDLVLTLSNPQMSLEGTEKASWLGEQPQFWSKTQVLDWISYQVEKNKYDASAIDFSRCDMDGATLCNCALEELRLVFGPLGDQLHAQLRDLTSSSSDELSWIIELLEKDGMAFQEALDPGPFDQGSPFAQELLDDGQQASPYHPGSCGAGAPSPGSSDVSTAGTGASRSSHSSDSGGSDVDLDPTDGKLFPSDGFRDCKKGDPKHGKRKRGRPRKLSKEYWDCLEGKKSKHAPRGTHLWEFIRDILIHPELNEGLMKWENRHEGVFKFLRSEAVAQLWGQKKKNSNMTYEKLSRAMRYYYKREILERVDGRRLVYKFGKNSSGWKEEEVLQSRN
# Outline: as §1
# CRX = CRX (Homo sapiens, UniProt O43186 1-299); conditions: protein: recombinant; tags: N-terminal GST; dsDNA, one strand shown
# Sequence of CRX (O43186 whole entry): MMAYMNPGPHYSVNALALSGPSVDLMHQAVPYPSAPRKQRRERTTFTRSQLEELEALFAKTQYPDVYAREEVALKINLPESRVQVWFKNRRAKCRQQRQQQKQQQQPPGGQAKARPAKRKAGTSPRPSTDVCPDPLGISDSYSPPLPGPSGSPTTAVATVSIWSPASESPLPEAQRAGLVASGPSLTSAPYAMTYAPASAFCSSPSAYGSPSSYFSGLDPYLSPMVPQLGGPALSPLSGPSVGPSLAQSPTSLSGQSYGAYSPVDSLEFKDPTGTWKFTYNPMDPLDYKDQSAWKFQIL
# Outline: as §1
# ETV1 = ETV1 (Homo sapiens, UniProt P50549 1-477); conditions: protein: recombinant; tags: N-terminal GST; dsDNA, one strand shown
# Sequence of ETV1 (P50549 whole entry): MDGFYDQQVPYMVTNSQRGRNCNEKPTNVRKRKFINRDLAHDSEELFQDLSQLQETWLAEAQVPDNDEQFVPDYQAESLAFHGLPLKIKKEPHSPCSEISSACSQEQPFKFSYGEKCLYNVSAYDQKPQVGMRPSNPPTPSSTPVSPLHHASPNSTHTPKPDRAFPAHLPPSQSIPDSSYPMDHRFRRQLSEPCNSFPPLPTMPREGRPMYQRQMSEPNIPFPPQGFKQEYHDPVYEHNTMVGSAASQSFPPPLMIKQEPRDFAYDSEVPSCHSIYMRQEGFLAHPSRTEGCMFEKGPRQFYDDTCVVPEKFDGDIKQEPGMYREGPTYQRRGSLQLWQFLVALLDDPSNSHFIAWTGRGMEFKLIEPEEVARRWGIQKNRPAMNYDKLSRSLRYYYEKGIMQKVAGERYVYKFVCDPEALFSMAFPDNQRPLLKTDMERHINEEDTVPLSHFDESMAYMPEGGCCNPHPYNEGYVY
# Outline: as §1
sequence,measurement,setting,value
ATAGTT,binding signal,FLI1,"1.18 fold enrichment (6-mer frequency, TF over GST control)"
same,binding signal,ELK1,"1.16 fold enrichment (6-mer frequency, TF over GST control)"
same,binding signal,GABPA,"1.16 fold enrichment (6-mer frequency, TF over GST control)"
same,binding signal,ERG,"1.18 fold enrichment (6-mer frequency, TF over GST control)"
same,binding signal,ELF1,"1.16 fold enrichment (6-mer frequency, TF over GST control)"
same,binding signal,EHF,"1.18 fold enrichment (6-mer frequency, TF over GST control)"
same,binding signal,SPI1,"1.11 fold enrichment (6-mer frequency, TF over GST control)"
same,binding signal,SPIB,"1.2 fold enrichment (6-mer frequency, TF over GST control)"
same,binding signal,ELK3,"1.11 fold enrichment (6-mer frequency, TF over GST control)"
same,binding signal,FEV,"1.11 fold enrichment (6-mer frequency, TF over GST control)"
same,binding signal,ETV5,"1.25 fold enrichment (6-mer frequency, TF over GST control)"
same,binding signal,HSF1,"1.15 fold enrichment (6-mer frequency, TF over GST control)"
same,binding signal,SPIC,"1.14 fold enrichment (6-mer frequency, TF over GST control)"
same,binding signal,ELF4,"1.18 fold enrichment (6-mer frequency, TF over GST control)"
same,binding signal,ELK4,"1.39 fold enrichment (6-mer frequency, TF over GST control)"
same,binding signal,ETV2,"1.14 fold enrichment (6-mer frequency, TF over GST control)"
same,binding signal,ELF3,"1.29 fold enrichment (6-mer frequency, TF over GST control)"
same,binding signal,CRX,"1.1 fold enrichment (6-mer frequency, TF over GST control)"
same,binding signal,ETV1,"1.11 fold enrichment (6-mer frequency, TF over GST control)"
